Assay results from article PMC5540273 (PLoS ONE, 2017).

Tests used:
Conditions in all cases: concentration: 1 μM, replicates: in singlicate; n = 1
NEK4 = test system: NEK4
NEK5 = test system: NEK5
NEK6 = test system: NEK6
NEK7 = test system: NEK7
NEK9 = test system: NEK9
NIK = test system: T1, NIK
T1 construct: gene MAP3K14

NIM1 = test system: T2, NIM1
T2 construct: gene MGC42105

NLK = test system: NLK
OSR1 = test system: T3, OSR1
T3 construct: gene OXSR1

PAK1 = test system: PAK1
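Further: KINOMEscan kinase panel screen.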

Compound | %Inh (NEK4) [%] | %Inh (NEK5) [%] | %Inh (NEK6) [%] | %Inh (NEK7) [%] | %Inh (NEK9) [%] | %Inh (NIK) [%] | %Inh (NIM1) [%] | %Inh (NLK) [%] | %Inh (OSR1) [%] | %Inh (PAK1) [%]
Cc1c(Cn2c(C)nn3c(=O)cc(N4CCO[C@H](C)C4)nc23)cccc1C(F)(F)F [GSK2373690] | 31 | 0 | 1 | 0 | 0 | 2 | 0 | 27 | 22 | 0
COc1cc2ncn(-c3cc(OCc4ccncc4Br)c(C(N)=O)s3)c2cc1OC [GW854278] | 0 | 2 | 0 | 0 | 0 | 25 | 10 | 0 | 0 | 1
O=C(NCc1cccs1)c1cc(C(=O)c2c(Cl)cccc2Cl)c[nH]1 [GW823670] | 0 | 17 | 0 | 0 | 0 | 0 | 2 | 0 | 0 | 5
COc1cc2ncn(-c3cc(OCc4ccncc4)c(C(N)=O)s3)c2cc1OC [GSK336313] | 0 | 23 | 0 | 0 | 15 | 0 | 0 | 11 | 31 | 16
Nc1n[nH]c2ncc(-c3ccccc3)cc12 [SB-517081] | 26 | 9 | 0 | 0 | 7 | 0 | 28 | 13 | 0 | 7
CCC(=O)c1c(-c2ccccc2)c2cc(Cl)ccc2c(=O)n1Cc1cc(S(C)(=O)=O)n(CC(N)=O)n1 | 0 | 0 | 0 | 0 | 0 | 0 | 14 | 0 | 0 | 32
Cn1c(=O)c(F)c(Nc2ccc(I)cc2F)c2c(=O)n(OC[C@H](O)CO)cnc21 | 0 | 4 | 30 | 0 | 0 | 0 | 0 | 0 | 0 | 0
O=C(Nc1n[nH]c2cc(-c3ccccc3F)ccc12)C1CC1 [SB-733371] | 0 | 0 | 0 | 11 | 0 | 0 | 0 | 15 | 0 | 0
COc1ccc(-n2cnc3c(N)ncnc32)cc1 [SKF-97236] | 0 | 0 | 5 | 0 | 17 | 0 | 12 | 0 | 14 | 0
COc1ccc(-c2cc3c(C)nc(N)nc3n([C@H]3CC[C@H](OCCO)CC3)c2=O)cn1 | 0 | 0 | 22 | 0 | 0 | 0 | 21 | 0 | 0 | 0
COc1cc(Nc2ccnc3ccc(C(F)(F)F)cc23)cc(OC)c1OC [GW577382] | 5 | 13 | 2 | 3 | 13 | 0 | 85 | 73 | 14 | 0
Cc1nc(N(C)[C@H]2CN(C(=O)CC#N)CC[C@H]2C)c2cc[nH]c2n1 | 4 | 11 | 7 | 0 | 0 | 0 | 0 | 7 | 0 | 0
Cc1nnc(-c2ccc(C)c(-c3ccc(C(=O)O)cc3)c2)o1 [GW608005] | 14 | 2 | 0 | 5 | 2 | 26 | 13 | 0 | 2 | 8
COc1cc2ncn(-c3cc(OCCCc4ccccc4)c(C(N)=O)s3)c2cc1OC [GSK205189] | 0 | 0 | 0 | 0 | 6 | 0 | 0 | 0 | 2 | 36
Cc1ccc(-c2ccc3c(ccc4sc5c(c43)NC[C@@H](C)N=C5N(C)C)n2)cn1 | 0 | 0 | 0 | 0 | 0 | 0 | 0 | 0 | 0 | 0
COc1cccc(-n2cnc3c(N)ncnc32)c1 [SKF-97416] | 0 | 8 | 8 | 0 | 0 | 27 | 61 | 0 | 24 | 20
FC(F)(F)c1ccc(-c2ncn(CCCN3CCOCC3)c2-c2ccncc2)cc1 [SB-217780] | 0 | 9 | 0 | 10 | 33 | 0 | 26 | 35 | 5 | 20
O=c1cc(N2CCOCC2)nc2n(Cc3ccc(F)c(Cl)c3)ccn12 [GSK2297099] | 0 | 9 | 0 | 61 | 64 | 0 | 17 | 14 | 6 | 5

Compound | %Inh (NEK4) [%] | %Inh (NEK5) [%] | %Inh (NEK6) [%] | %Inh (NEK7) [%] | %Inh (NEK9) [%] | %Inh (NIK) [%] | %Inh (NIM1) [%] | %Inh (NLK) [%] | %Inh (OSR1) [%] | %Inh (PAK1) [%]
COc1cccc(C2=C(Nc3cccc(C(=O)O)c3)C(=O)NC2=O)c1 [SB-390770] | 0 | 14 | 1 | 0 | 9 | 0 | 0 | 8 | 16 | 0
COc1cc2ncn(-c3cc(OCc4ccc(S(C)(=O)=O)cc4)c(C(N)=O)s3)c2cc1OC [GW869979] | 14 | 20 | 1 | 0 | 0 | 7 | 45 | 4 | 25 | 0
COC(=O)c1c(-c2ccccc2)c2cc(Br)ccc2c(=O)n1Cc1ccc(S(C)(=O)=O)cc1 | 17 | 0 | 20 | 3 | 6 | 0 | 15 | 0 | 4 | 24
COc1cc2nccc(Nc3ccc(OCc4ccc(NC(C)=O)cc4)cc3)c2cc1OC.Cl [GW440135] | 0 | 0 | 0 | 100 | 94.8 | 16 | 24 | 10 | 0 | 0
Cl.c1ccc(Cn2cnc3cc(Nc4ncnc5ccccc45)ccc32)cc1 [GW272142] | 0 | 16 | 0 | 0 | 7 | 14 | 0 | 0 | 26 | 0
Nc1nccc2scc(-c3ccc4c(c3)CCN4C(=O)Cc3ccccc3)c12 [GSK2576924] | 0 | 14 | 0 | 0 | 18 | 23 | 8 | 0 | 7 | 18
Fc1cccc(CSc2nnc(-c3ccc4c(c3)CCO4)o2)c1 | 20 | 6 | 10 | 13 | 12 | 0 | 0 | 0 | 3 | 28
Nc1ncnc2c1ncn2-c1ccc(Cl)cc1 [AH2635] | 0 | 12 | 0 | 0 | 0 | 89 | 27 | 0 | 0 | 4
Nc1ncnc2c1ncn2-c1cccc(F)c1 [SKF-97560] | 21 | 25 | 0 | 0 | 0 | 18 | 48 | 0 | 28 | 5
CCc1ccc(-c2ccc3c(c2)-c2nn(C)cc2S(=O)(=O)N3C)cc1 | 0 | 0 | 0 | 0 | 0 | 0 | 0 | 0 | 0 | 0
CN1C(=O)C(Nc2ccccc2)=C(c2ccccc2)C1=O [SB-300079] | 0 | 0 | 0 | 0 | 0 | 32 | 19 | 0 | 0 | 0
CCn1c(-c2ccoc2)nc2cnccc21 [SB-733887] | 22 | 4 | 5 | 0 | 0 | 21 | 11 | 7 | 9 | 12
CCCC(=O)Nc1n[nH]c2ncc(-c3cccc4ccccc34)cc12 [SB-642057] | 0 | 9 | 0 | 0 | 0 | 11 | 28 | 24 | 0 | 4
COc1ccc(CNC(=O)NC2CCN(c3ccnc(Nc4ccc(F)cc4)n3)C2)cc1 (centres unmarked) [GSK1379706] | 0 | 35 | 21 | 0 | 0 | 26 | 0 | 37 | 0 | 0
COc1ccc(Nc2nccc(N3CCC(NS(=O)(=O)c4ccc(NC(C)=O)cc4)C3)n2)cc1 (centres unmarked) [GSK1379729] | 3 | 33 | 11 | 3 | 5 | 17 | 11 | 13 | 20 | 6
Nc1n[nH]c2nnc(-c3ccccc3)c(-c3ccccc3)c12 [GW554060] | 0 | 0 | 0 | 0 | 0 | 100 | 28 | 0 | 9 | 0
CCC(=O)c1c(-c2ccccc2)c2cc(Cl)ccc2c(=O)n1Cc1cc(S(C)(=O)=O)n(CC(F)F)n1 | 0 | 0 | 0 | 0 | 0 | 0 | 0 | 0 | 0 | 0
